# According to the supplement of paper PMC3334620:
# Whole data set: some 33,000 sequences, median “E-score (-0.5 to 0.5)” near -0.012, cut for the highest 2% near 0.29. What follows is part of a selection rich in the highest values, with near analogues and random picks from the rest.
# Target: T1, Ybr033w (UniProt P38073)
# T1 sequence: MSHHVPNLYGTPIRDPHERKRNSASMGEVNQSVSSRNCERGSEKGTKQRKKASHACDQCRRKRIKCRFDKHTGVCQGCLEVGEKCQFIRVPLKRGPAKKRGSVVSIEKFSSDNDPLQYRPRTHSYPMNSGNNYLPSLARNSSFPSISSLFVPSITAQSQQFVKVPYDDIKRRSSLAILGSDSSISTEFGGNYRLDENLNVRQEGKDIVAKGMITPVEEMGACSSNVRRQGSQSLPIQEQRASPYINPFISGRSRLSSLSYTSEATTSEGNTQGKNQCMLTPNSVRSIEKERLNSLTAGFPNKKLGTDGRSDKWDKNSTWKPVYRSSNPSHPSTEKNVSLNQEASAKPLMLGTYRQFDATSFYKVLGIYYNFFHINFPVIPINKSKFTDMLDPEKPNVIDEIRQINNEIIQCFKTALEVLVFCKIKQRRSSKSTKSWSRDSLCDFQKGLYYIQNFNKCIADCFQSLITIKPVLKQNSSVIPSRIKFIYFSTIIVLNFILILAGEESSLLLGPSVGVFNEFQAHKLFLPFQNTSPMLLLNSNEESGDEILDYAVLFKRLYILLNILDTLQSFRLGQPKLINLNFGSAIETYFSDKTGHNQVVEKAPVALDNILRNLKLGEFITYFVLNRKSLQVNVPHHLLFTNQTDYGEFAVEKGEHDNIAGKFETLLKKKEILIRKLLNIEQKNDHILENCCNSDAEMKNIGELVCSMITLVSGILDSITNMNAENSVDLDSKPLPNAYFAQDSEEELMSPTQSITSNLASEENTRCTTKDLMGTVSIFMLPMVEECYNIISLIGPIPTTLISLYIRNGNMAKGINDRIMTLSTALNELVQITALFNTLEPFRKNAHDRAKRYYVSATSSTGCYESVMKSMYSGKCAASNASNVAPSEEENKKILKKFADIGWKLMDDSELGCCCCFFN
# Test: PBM E-score (8-mer binding enrichment) (E-score (-0.5 to 0.5)); higher = stronger / more preferred TF binding
# Conditions: protein concentration: 200 nM; construct: GST-full length
# Method: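 Universal 'all 10-mer' protein binding microarrays (Agilent AMADID 015681) probed with GST-tagged S. cerevisiae TFs (full-length or DBD) made by in vitro transcription/translation (PURExpress), about 100-200 nM. Bound TF was detected with fluorescent anti-GST. Each ungapped 8-mer (which stands for itself and its reverse complement) is scored by the PBM enrichment score (E-score), a modified Wilcoxon-Mann-Whitney statistic from -0.5 to +0.5, computed with the Universal PBM Analysis Suite. Scale: above 0.35 generally sequence-specific binding.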
row,Sequence,PBM E-score
1,CAGATTAA,0.291
2,ATTGATGG,0.213
3,CCAGCGAC,-0.116
4,ATGGATAA,0.259
5,AGAGTAAA,0.0304
6,ATAAAGAA,0.291
7,AATTATAA,0.253
8,ACAACCAG,0.102
9,TACTACTA,0.335
10,ATGATCCC,0.244
11,CACTTGTC,-0.0719
12,ATTACAGA,0.141
13,CTCAAGTA,0.0799
14,ACTTGGAG,-0.0202
15,GCTAGGCA,-0.146
16,AAAGATCA,0.173
17,ATCATTAA,0.313
18,AAAATATT,0.364
19,ACATTCCC,0.0614
20,ACAATGCC,-0.0228
21,ATCCGGGG,0.181
22,TCAGAGCA,-0.114
23,CTTCATCC,-0.0751
24,ATAGCGCA,0.0412
25,ATTCGTGG,0.0347

row,Sequence,PBM E-score
1,ACAACCAC,0.0628
2,GGATTAAC,0.441
3,GACTTAAA,0.0498
4,AACAACTC,0.0616
5,AATTTTCA,0.252
6,AGGTGCAG,-0.186
7,TAATAACA,0.226
8,CATATTAA,0.347
9,GGCTACCA,-0.203
10,AAATAACA,0.11
11,ACGCCCCT,-0.389
12,CTTAATTC,0.257
13,GATTTTCC,0.416
14,AATTCCGA,0.296
15,TATTGTGA,0.105
16,CCAATTTA,0.203
17,ATTTAATC,0.352
18,AGCGCATC,0.0587
19,ATTATTCG,0.328
20,CTCATCCC,-0.189
21,AGTTTATC,0.363
22,AATAGGAA,0.29
23,ACCAGTAT,-0.104
24,AGAAATTA,0.352
25,CATATAAG,0.114

row,Sequence,PBM E-score
1,GCGCGCGA,0.111
2,CCTGAGAC,-0.235
3,AATAAAAG,0.0821
4,AAATAGTG,0.292
5,ATAAAGTA,0.306
6,AATCCACT,0.193
7,ACGAATAA,0.0842
8,CCGGATCA,0.345
9,ATGATTTA,0.253
10,AAACCATG,0.0309
11,AACTATAT,0.335
12,ATCTTCCC,0.121
13,AATTAATA,0.429
14,CTGAACAG,0.00549
15,AAAATCAG,0.188
16,GCCGCTAC,-0.121
17,CTAAAAAA,0.267
18,ACACCAGA,0.059
19,ATGTATTG,0.266
20,AGCTGGCC,-0.179
21,AAAAATTT,0.283
22,CATACTGA,0.212
23,GCTACAAC,0.0399
24,GGGATTAC,-0.103
25,CTGCCCAC,-0.165

row,Sequence,PBM E-score
1,AATAGTTC,0.294
2,ATAAAAAT,0.193
3,ATTAGTTA,0.344
4,CATAAAAC,0.0263
5,ACTAATTA,0.281
6,ATATTCGG,0.0327
7,GTTAATTA,0.266
8,GTGATTAA,0.291
9,ATCTTGCA,0.294
10,GTGTAAAC,-0.00524
11,GGGATAAA,0.317
12,AGCCACCA,0.0237
13,GGCTAGGA,-0.106
14,CGGACAAG,-0.0192
15,ATAAATCA,0.223
16,TCCAATCA,0.0621
17,GCGGACTA,-0.0323
18,AAATAAGT,0.295
19,GCACACCA,-0.145
20,AACATTTA,0.296
21,ATTCGAGA,0.023
22,CTTGTAGA,-0.145
23,AACTTAAG,0.0775
24,GACCAGGC,-0.164
25,AAACTTCG,0.0988

row,Sequence,PBM E-score
1,AATCTTCA,0.318
2,ATAGTGCG,0.0631
3,CTATATCC,0.159
4,CTGGCTTC,-0.174
5,GTAAGTCA,0.0193
6,GAGTAATA,0.334
7,GGGAAAAC,0.0792
8,CTTATCCA,0.0666
9,TCGTTGAA,0.122
10,AATTACAA,0.107
11,AAATTATA,0.215
12,TTGGAAAA,0.298
13,GATTATTA,0.298
14,ACCCTTCC,-0.0151
15,AGTGTTGC,0.0949
16,CGTCTGGC,0.0541
17,ACGATTAA,0.141
18,CTCATCAG,0.0236
19,AGATTAAC,0.199
20,TACGAGTA,0.297
21,AGAAAAAT,0.269
22,AAGATATA,0.323
23,GCGGGACA,-0.243
24,TCTCGACA,0.0966
25,CTTAATAC,0.136

row,Sequence,PBM E-score
1,AAATCGAC,0.142
2,CCGGAACG,-0.0381
3,GAAATTAC,0.255
4,AGCGTTGC,-0.0711
5,CCCCAAAC,-0.101
6,GCCGGTTA,-0.0903
7,ACCTACCG,-0.0859
8,CGTACTGC,-0.151
9,TCCCTAAA,0.0945
10,GAGTCGAA,0.173
11,AATTAACC,0.158
12,GACTAGTA,0.0157
13,CAATGACG,-0.158
14,GCAAAATA,0.287
15,GATGATCC,0.4
16,CTTCTTCC,0.0741
17,AATAGTGC,0.123
18,GAGTTTTA,0.146
19,CAGGTAGA,-0.138
20,GAAGCGCC,-0.0866
21,ACCTCAGG,-0.12
22,ACCAATAA,0.107
23,AACGATGA,0.0671
24,AAGTGAAT,0.239
25,GGAAATCC,-0.00538

row,Sequence,PBM E-score
1,CTCTAGCA,-0.0957
2,GGGGCTCA,-0.219
3,TTAGTAAA,0.301
4,AAAATGAA,0.081
5,AATATACT,0.279
6,ATTTCTCA,0.192
7,CTTTAGGC,-0.0153
8,CGGGGTAG,-0.177
9,TGATCAAA,0.076
10,CGGTTCTA,0.0953
11,AATATCAA,0.233
12,ATAGTTCA,0.202
13,AGCCCAAT,-0.125
14,CGCTCATC,-0.0261
15,AATATCGT,0.33
16,ATAGGTAG,0.0525
17,ACAAAGTA,0.3
18,GAACTTCA,0.0447
19,GGGACCCC,-0.33
20,GACGGTCC,-0.273
21,AAGCCCTA,-0.124
22,AGTAGCAA,0.152
